Shown are actives, neighbours in structure and some others; about 4.1% of the full set was active somewhere.
ssDAF-12 act – activators of S. stercoralis DAF-12 nuclear receptor; HEK293 ssDAF-12/GRIP1 lit1-tk-luc reporter, luminescence; % of 3 µM dafachronic acid response; activation, % at 6.8 µM; 370,000 tested, 1% active; AID 652126;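 active = activation above the mean over all tested compounds plus 3 SD, cut at about 0.9% in these data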
PolyA inh – inhibitors of polyadenylation in S. cerevisiae | activity score, % at 12 µM | AID 1875 | S. cerevisiae SKY197-pL101 polyadenylation reporter, beta-gal luminescence; efflux-impaired pdr1/pdr3 knockout yeast; score 100 = 6 SD above DMSO | 300,000 tested, 0.02% active;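 active = lowest replicate activity score at least 50, where 100 means six control SD above control mean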;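 note: yeast exposed to compound for 9 h at 30 °C; higher score means more reporter readthrough which indicates perturbed polyadenylation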
DAX1 inh-1 – inhibitors of DAX1 repression of SF-1 activated StAR promoter; inhibition, % at 6.8 µM; HEK293T StAR-luciferase reporter, SF-1/DAX-1 repression relief; 370,000 tested, 1.1% active; AID 652010;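 active = inhibition above the mean over all tested compounds plus 3 SD, cut at about 3.6% in these data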;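 note: higher inhibition means more luminescence from relief of DAX-1 repression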
hcDAF12 agonist – activators of H. contortus DAF-12 nuclear receptor; 370,000 tested, 1.4% active; HEK293 hcDAF-12 lit1-tk-luc reporter, luminescence; 0% DMSO, 100% Δ7-dafachronic acid; activation, % at 6.8 µM;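 active = activation above the mean of all tested compounds plus 3 SD, cut at about 5.5% in these data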
DAX1 inh-2 – NR0B1 (DAX1) inhibition; HEK293 Gal4-DAX1 luciferase reporter, luminescence; AID 504766; inhibition, % at 6.75 µM; 340,000 tested, 0.99% active;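 active = inhibition above the mean over all tested compounds plus 3 SD, cut at about 4.2% in these data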;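 note: inhibition shows as a rise in luminescence from relieved DAX1 repression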
Target sequence (P51843 207-470 limits assumed): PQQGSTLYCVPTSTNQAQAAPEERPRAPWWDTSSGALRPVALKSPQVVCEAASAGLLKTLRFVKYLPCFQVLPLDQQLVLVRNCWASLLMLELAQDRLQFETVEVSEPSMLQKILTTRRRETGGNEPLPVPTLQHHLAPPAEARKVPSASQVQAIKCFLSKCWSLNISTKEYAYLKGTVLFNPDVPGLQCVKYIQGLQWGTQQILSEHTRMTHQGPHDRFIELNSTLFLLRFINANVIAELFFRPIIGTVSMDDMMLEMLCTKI
hgDAF-12 ag – agonists of H. glycines DAF-12 nuclear receptor. HEK293 GAL4-hgDAF12 UAS-luciferase reporter, agonist luminescence; normalized to butyrate control. activation, % at 6.8 µM. 370,000 tested, 1.8% active. AID 687014;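 active = activation above a cutoff set at the mean of all screened compounds plus 3 SD, cut at about 10% in these data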
Of the large screens only hits and unclear results are named; the others gave an inactive call.

O=C(NCCc1c[nH]c2ccccc12)c1cc(S(=O)(=O)N2CCCCC2)ccc1N1CCOCC1	ssDAF-12 act 1.9
O=C(NNS(=O)(=O)c1ccc(Cl)cc1Cl)c1cc2ncc(C(F)(F)F)cc2s1	hcDAF12 agonist 6.0
O=C(CSc1nnc(-c2ccccc2)n1-c1ccc(Cl)cc1)Nc1ccc(OCc2ccccc2)cc1	none (no result: PolyA inh, DAX1 inh-2)
COc1cccc(-c2coc3cc4oc(=O)c(CCC(=O)O)c(C)c4cc23)c1	hcDAF12 agonist 5.8
CCCCCCCCN1C(=O)[C@@H](CC(=O)N2CCCCC2)C[C@@]2(C(=O)OC)C1=C[C@H](C1CCCC1)O[C@@H]2C	none (no result: PolyA inh, DAX1 inh-2)
Cc1cccc(NC(=O)CN2C(=O)N/C(=C/c3cc(C)n(-c4cccnc4)c3C)C2=O)c1	DAX1 inh-2 6.6
O=S(=O)(c1ccc(C(F)(F)F)cc1)N1CCCc2nc(-c3ccc(Br)cc3)ccc21	none (no result: PolyA inh, DAX1 inh-2)
O=[N+]([O-])c1ccc(CN2[C@H](COCc3ccccc3)C=CS2(=O)=O)cc1	none (no result: PolyA inh, DAX1 inh-2)
COc1cc(C(=O)OCC(=O)N2CCCCC2C)ccc1OCc1c(C)noc1C (stereo not drawn)	DAX1 inh-2 4.7
O=S(=O)(CC1NCc2cc(F)ccc21)NCc1ccccc1 (stereo not drawn)	none (no result: PolyA inh, DAX1 inh-2)
COc1cc(/C=C2\SC(=S)N(NC(=O)c3ccncc3)C2=O)ccc1O	PolyA inh 92
COC(=O)C1=C(C)N(C)C(=NCc2ccc3c(c2)OCO3)NC1c1cccc(Cl)c1 (stereo not drawn)	none (no result: PolyA inh, DAX1 inh-2)
O=C(Nc1ccc(N2C(=O)CC(c3ccccc3)C2=O)c(Cl)c1)c1ccccn1 (stereo not drawn)	none (no result: PolyA inh, DAX1 inh-1, DAX1 inh-2)
Cc1cc(C(=O)Nc2sccc2C#N)c2ccccc2n1	hcDAF12 agonist 5.9
CCOC(=O)c1c(C)oc2c1c(C=NCC1CCCO1)c(O)c1ccccc12 (stereo not drawn)	DAX1 inh-2 6.6
CCCNC(=O)C1CC(c2ccccc2[N+](=O)[O-])=NO1 (stereo not drawn)	none
O=C(/C=C/c1ccco1)Nc1ccccn1	hgDAF-12 ag 13
COc1cc(SC)ccc1C(=O)Nc1ccc(C)cc1C	none
O=C(NC(=S)Nc1cccnc1Cl)c1ccc(F)cc1	DAX1 inh-2 5.4
Cc1ccc(S(=O)(=O)NC2c3cccc4cccc(c34)C2Sc2nc(C)cc(C)n2)cc1 (stereo not drawn)	ssDAF-12 act 1.4
Cc1nc(NC(=O)/C=C/c2ccccc2)sc1C(=O)N(C)C	hgDAF-12 ag 10
CC(CCN1CCC(C(O)(c2ccccc2)c2ccccc2)CC1)Oc1cccc(Cl)c1 (stereo not drawn)	none (no result: PolyA inh, DAX1 inh-2)
Cc1ccc(NC(=O)/C=C/c2ccco2)nc1	ssDAF-12 act 1.6, DAX1 inh-1 6.5, hcDAF12 agonist 6.5
NC(=O)C1CC(=O)N(c2ccc(OCc3ccc(Cl)cc3Cl)cc2)C1 (stereo not drawn)	none
O=C(N/N=C/c1ccncc1)c1sc2ccccc2c1Cl	DAX1 inh-1 3.9
COc1ccc2c(c1)oc(=O)c1cc(OC)ccc12	DAX1 inh-2 4.6, hgDAF-12 ag 13
CC(=O)c1sc(Nc2nc3cc4c(cc3s2)OCO4)nc1C	none
COc1cc(NC(=O)CN2C(=O)c3ccccc3S2(=O)=O)cc(OC)c1	none (no result: PolyA inh)
CC(=O)N1CCCN(C(=O)c2ccc3nc(Cc4ccccc4F)oc3c2)CC1	none
O=C(/C=C/c1ccc2c(c1)OCO2)c1ccc[nH]1	hgDAF-12 ag 11
CC(=O)Nc1nnc(-c2ccc3c(c2)CCCC3)o1	DAX1 inh-1 3.8, hgDAF-12 ag 11
COc1ccc(S[C@]2(C(=O)N3CCCC3)CC(=O)N(S(=O)(=O)c3ccc(F)cc3)[C@@H]2c2ccc(OC)cc2)cc1	none (no result: PolyA inh, DAX1 inh-2)
Cc1ccc(-c2nnc(SCC(=O)c3ccc(O)c(O)c3)n2-c2ccc(Cl)cc2)cc1	none (no result: PolyA inh, DAX1 inh-2)
N#Cc1ccccc1OCC(=O)OCC(=O)c1c[nH]c2ccccc12	DAX1 inh-1 4.1 (no result: PolyA inh)
COc1ccccc1NS(=O)(=O)c1cc(NC(=O)c2[nH]c(C)c(C(C)=O)c2C)ccc1N1CCOCC1	DAX1 inh-1 4.0
CCOC(=O)[C@]12CCCCC/C=C\1N(Cc1ccc(OC)cc1)C(=O)[C@H]2CC(=O)NCC12CC3CC(CC(C3)C1)C2	none (no result: PolyA inh, DAX1 inh-2)
COC(=O)c1sccc1N/N=C/c1ccc(OC)c(OC)c1OC	none
COc1ccc2oc(=Nc3cccc(F)c3)c(C(N)=O)cc2c1	none
COc1ccc(N2CCCN(CC(=O)Nc3ccccc3C)CC2)cc1	none (no result: PolyA inh, DAX1 inh-2)
O=C1NC(=Nc2ccccc2)c2c1cccc2[N+](=O)[O-]	ssDAF-12 act 1.3
Cn1c(SCC(=O)N/N=C/c2ccco2)nc2ccccc21	none
CC(C(=O)Nc1ccccn1)c1ccccc1 (stereo not drawn)	ssDAF-12 act 0.9
COc1ccc2nc(Nc3nc(C)c(C(C)=O)s3)sc2c1	hgDAF-12 ag 13
CCOC(=O)c1c(C)oc2c1c(C=NCc1ccccn1)c(O)c1ccccc12	none (no result: PolyA inh)
O=C(NC1CCCCC1)c1cc(C(=O)c2ccccc2Br)c[nH]1	DAX1 inh-2 6.4
CCN(CC)C(=N)/C(C#N)=N/Nc1ccc(C)cc1	DAX1 inh-2 7.1
O=C(N/N=C/c1ccc(OC(F)F)cc1)C1=COCCO1	DAX1 inh-1 4.1, DAX1 inh-2 4.9, hgDAF-12 ag 11
COc1ccc(/C=N/n2cnnc2SCCO)cc1OC	none
C[C@H]1[C@@H](NC(=O)c2cccc(N(C)C)c2)CC[C@@]23CCCN2C(=O)CCC[C@@H]13	none (no result: PolyA inh, DAX1 inh-1, DAX1 inh-2)
O=C(Nc1ccc([N+](=O)[O-])cc1)N1CCCCC1	none
O=C(COC(=O)C1CC1)c1c[nH]c2ccccc12	ssDAF-12 act 1.1, hcDAF12 agonist 6.2
O=C(O)/C=C/C(=O)Nc1ccccc1-c1ccccc1NC(=O)/C=C/C(=O)O	none
CCOc1ccc(Nc2cc(C)nc3c(C)cccc23)cc1	DAX1 inh-2 4.9
COc1cccc(CC(=O)O[C@@H]2CCC[C@@]3(C(=O)N(Cc4ccccc4)c4ccccc43)[C@H]2NC(=O)CCc2ccccc2)c1	none (no result: PolyA inh, DAX1 inh-2)
O=C(N/N=C/c1ccc2c(c1)OCO2)/C(=C/c1ccc2c(c1)OCO2)NC(=O)c1ccccc1	none
CCNS(=O)(=O)c1ccc2c(c1)NCC2	ssDAF-12 act 1.7
COC(=O)[C@]12C[C@H](CC(=O)NCCCN3CCCC3=O)C(=O)N(Cc3cccc4ccccc34)C1=C[C@H](C1CCCC1)O[C@@H]2C	none (no result: PolyA inh, DAX1 inh-2)
O[C@H]1C[C@H](c2ccccc2)N(CC2CCCCC2)C[C@@H]1n1cc(C2CC2)nn1	DAX1 inh-1 3.7 (no result: PolyA inh)
O=[N+]([O-])c1ccc(Cl)c(S(=O)(=O)Nc2ccc3cn[nH]c3c2)c1	none (no result: PolyA inh)

Screening data from PubChem BioAssay.
